PubChem BioAssay (NCI)
Compounds without any hit were thinned out: in the full panel of roughly 79,000, 15% have a hit. A number with no mark means an inactive call. No stated cut-off is given here; in the data, active means growth inhibition above about 70%; inactive means the rest.

assay: NCI Yeast Anticancer Drug Screen. Data for the rad50 strain (AID 155);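 further: 0% = growth of vehicle-only cultures of the same strain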; details: S. cerevisiae rad50 strain growth inhibition; at 50.0 µM; stronger effect = higher value
How it was run: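 Growth of the mutant yeast was measured after compound exposure and referenced to vehicle-treated cultures.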

SMILES | growth inhibition [%]
CCCCCCCCCCCCCCCCCC1=NCC(C)O1 (stereo not given) | 4.6
O=C1C(N=Cc2c(O)ccc3ccccc23)CON1C(c1ccccc1)(c1ccccc1)c1ccccc1 (stereo not given) | 55.5
COc1cc(/C=C/C(=O)OC2C(O)C3CC(OC(=O)c4cc(OC)c(OC)c(OC)c4)CC2N3C)cc(OC)c1OC (stereo not given) | 0.55
Cc1cc([N+](=O)[O-])ccn1 | -15.2
COc1cc(NC(C)CCCN)c2nccc(C)c2c1 (stereo not given) | 16.2
O=S(=O)(N1CCOCC1)N1CCOCC1 | -3.9
NC(=O)N/N=C/c1ccccc1O | 28.8
COc1ccc2nc3cccc([N+](=O)[O-])c3c(NCCC(=O)O)c2c1 | 56.1
CCN(CC)P(=O)(c1ccc2c(c1)OCCOCCOCCOCCO2)N(CC)CC | 28.9
N#CC(NCCCNC(C#N)c1ccccc1)c1ccccc1 (stereo not given) | -1
CC(=O)SC1CC2CCC1C2 (stereo not given) | 0.75
CCOC(=O)COc1c(C)cccc1C | 17.6
CCCCOCCOCC(C)O (stereo not given) | 14.9
CC(C)CC(Br)C(=O)NCC(=O)NCC(=O)O (stereo not given) | 32.3
OC1CCCCC2CC2C1O (stereo not given) | 9.25
CSc1nc(NC2OC(COC(C)=O)C(OC(C)=O)C(OC(C)=O)C2OC(C)=O)c2c(n1)OCC2=O (stereo not given) | 2.65
Nc1ncnc2nc(N3CCN(CCO)CC3)[nH]c12 | 9.45
ClC1CCC(c2ccccc2)CC1 (stereo not given) | 9.2
CC(C)[Si](C#CC[Si](C(C)C)(C(C)C)C(C)C)(C(C)C)C(C)C | -13.8
Cc1ccc(N(C(=O)CC(=O)NN)C(=O)c2ccccc2Cl)cc1 | -12.4

SMILES | growth inhibition [%]
Cc1nc2cc(Cl)ccc2s1 | 30.5
c1ccc2[nH]c(N=Nc3cccc4c(N=Nc5cc6ccccc6[nH]5)cccc34)cc2c1 | 5.1
CCOc1ccc(N(O)C(C)=O)cc1 | 1.9
CC1CC(=O)C(CC(=O)O)[C@H]1C(C(=O)C(=O)Nc1cc(Cl)ccc1Cl)[N+](=O)[O-] (stereo not given in full) | 1.45
O=[N+]([O-])c1ccc(C(O)(C#CCN2CCCC2)c2ccccc2)cc1 (stereo not given) | 20.5
CCC(CO)N1CNC(=S)NC1 (stereo not given) | -4.8
CC(=O)Nc1ccccc1NOC(=O)c1ccccc1NC(C)=O | -3.1
CCN(CC)c1ccc(C(C#N)(c2ccc(N(CC)Cc3cccc(S(=O)(=O)O)c3)cc2)c2ccc(N(CC)Cc3cccc(S(=O)(=O)O)c3)cc2)cc1 | -1
CC1CCCN(C(=O)Nc2ccccc2)C1 (stereo not given) | 14.4
CCCC(=O)Oc1ccc2ccccc2c1 | 7.65
CCOC(=O)[C@H]1Nc2ccc(C)cc2C2c3ccccc3CC21 (stereo not given in full) | -1.5
CC(C)CN(CC#N)CC(C)C | -31.8
O=[N+]([O-])c1ccc(-c2cc3ccccc3nc2Cl)cc1 | 15.4
CC(C)(C)[Si](C)(C)OCC1OC(n2cnc3c(N)ncnc32)C(O)C1O (stereo not given) | -12.4
O=C(NC(=O)c1ccc(F)c(Cl)c1)NC1CC1 | 6.3
N#CCCNCCC[Si]12OCCN(CCO1)CCO2 | 6.5
Cc1cc(N(CCC#N)CCC#N)ccc1/C(N=Nc1cccc(Cl)c1)=N/NC(=O)c1cc(Cl)ccc1O | 21
CCCCCCCCOc1ccc(Cl)cc1 | -2.95
NC(=O)c1ccccc1NC(=O)C(=O)Cc1nc2ccccc2[nH]c1=O | -2.55
CC(=O)OCC1OC(n2ccc(=O)[nH]c2=O)CC1N=[N+]=[N-] (stereo not given) | -25.1
